The full ranking holds about 68,000 sequences; the median of “fluorescence intensity (a.u.)” is about 9,100, and the highest 2% start at about 16,000. For the sample, the highest values were picked, then their nearest neighbours and some sequences at random.

Chain of OsWRKY34 (Q0JBA9 entry or part of it): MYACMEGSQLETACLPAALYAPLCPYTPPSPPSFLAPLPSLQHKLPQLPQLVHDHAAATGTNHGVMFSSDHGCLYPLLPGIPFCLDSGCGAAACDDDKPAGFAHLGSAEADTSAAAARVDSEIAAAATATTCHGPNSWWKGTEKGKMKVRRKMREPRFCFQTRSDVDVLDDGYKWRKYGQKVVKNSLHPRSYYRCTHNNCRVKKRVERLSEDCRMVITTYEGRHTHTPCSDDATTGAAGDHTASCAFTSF

The target in the experiment is OsWRKY34 (Oryza sativa, UniProt Q0JBA9 1-250). Briefly: protein-binding microarray (RPBM); PBS, 2% BSA, 51.3 ng/ul salmon testes DNA, 50 uM zinc acetate, 200 nM TF, 25 C, 1 h; high values mean tight binding. Conditions: protein: recombinant; tags: N-terminal polyhistidine and DsRed monomer fusion (pET32a); label: CyDye5-dUTP incorporated in the synthesized complementary strand; 3' TTTTT single-stranded linker to array surface; dsDNA, one strand shown. The gist of the method:
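The binding signal is fluorescence intensity per array feature (arbitrary units). Readings came from an Axon 4000B scanner after a washed, 2% BSA-blocked, double-stranded custom Agilent array had been incubated for 1 h at 25 °C with 200 nM protein and 50 µM zinc acetate. The protein was a Ni–NTA-purified transcription factor fused N-terminally to polyhistidine and DsRed, expressed in E. coli BL21-CodonPlus.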
On to “TTAGTTTTGTTAGATCGTCGATTTTGATTAGTGCGTTTGACGGAGTCACCTAGTGCAG”, for which the binding signal is 9190 fluorescence intensity (a.u.).
For the sequence “GATAGGTTGTGTGTGTGCAGTGTGTGTTTATAAGAGGTGACGGAGTCACCTAGTGCAG”, the binding signal is 10200 fluorescence intensity (a.u.).
On to “TACATGTTTGACTTTGACTTGGTTTTTGGATATTTCATTTCGGAGTCACCTAGTGCAG”, for which the binding signal was 9170 fluorescence intensity (a.u.).
“ATGGTCAAACATGTGAGAAAAAGTCAACGGCGTCATCTATCGGAGTCACCTAGTGCAG”: the binding signal was 19600 fluorescence intensity (a.u.).
For the sequence “ACACACACTTTACAGGTTTACAGCCCAACTTATCCGTGCACGGAGTCACCTAGTGCAG”, the binding signal was 9890 fluorescence intensity (a.u.).
With “CCATGGCGGGGTGTATTGTTGTTGTATTTGGGGTTCTGGTCGGAGTCACCTAGTGCAG”, the binding signal is 19200 fluorescence intensity (a.u.).
Turning to “TGGTTTTCTGTTTTCTTGGTTTTGGGTGGTGGCAGTTGACCGGAGTCACCTAGTGCAG”, the binding signal was 23200 fluorescence intensity (a.u.).
As to “AATTAGTTTCTTGCTTCTTCTTTTTTCTTTTCTTTTTCATCGGAGTCACCTAGTGCAG”, the binding signal was 8210 fluorescence intensity (a.u.).
With “TCGGATACGAGTTTGATTCTCATCCTCCTTCATTTATATTCGGAGTCACCTAGTGCAG”, the binding signal was 8320 fluorescence intensity (a.u.).
In the case of “CGTCGACGACGTCTCGATCGATCGGTGGTGGTGGTGGTGGCGGAGTCACCTAGTGCAG”, the binding signal is 8540 fluorescence intensity (a.u.).
As for “CTCTGTTTCTAAATATTTGACACCATTGACTTTTTAGCATCGGAGTCACCTAGTGCAG”, the binding signal is 10900 fluorescence intensity (a.u.).
Turning to “TCTCCCTTTCATTTTTATGTATGTTGGAATTATTTTTGTTCGGAGTCACCTAGTGCAG”, the binding signal was 8590 fluorescence intensity (a.u.).
Consider “TTAGCAAAAACATATCCTTTCTTGCCACACTACTAAGCCACGGAGTCACCTAGTGCAG”, for which the binding signal was 8160 fluorescence intensity (a.u.).
As for “ATACTCGCTCCGTGTTTTAATATATGACGCTGTTGATTTTCGGAGTCACCTAGTGCAG”, the binding signal is 12700 fluorescence intensity (a.u.).
Regarding “CCTTCACCTGGTAATCATTTCGATGCATTCATTTCCCTATCGGAGTCACCTAGTGCAG”, the binding signal was 8470 fluorescence intensity (a.u.).
As for “GACACCGTTAACTTTTTAGCATATGTTTGACCGTTCGTCTCGGAGTCACCTAGTGCAG”, the binding signal was 10600 fluorescence intensity (a.u.).
The same measure for “TGTCCTTTGTTGTGGTGTGGTGGTGGGCATCTGGACCGTTCGGAGTCACCTAGTGCAG”: 29700 fluorescence intensity (a.u.); for “ATCAACCATGAACCATCCGCGCCCGCGCACCTCCTCCTCTCGGAGTCACCTAGTGCAG”: 8100 fluorescence intensity (a.u.); for “CGTAGAAGATGTTGCTGTTGCCGCCGTTGACGAACTTGGTCGGAGTCACCTAGTGCAG”: 8810 fluorescence intensity (a.u.).
As for “ATGAGTATATATAAGCTTAGTCTCTTTTCTTTTCTTTCTTCGGAGTCACCTAGTGCAG”, the binding signal was 8940 fluorescence intensity (a.u.).
Consider “GGTCGTCGTCTTTGCATTGTCTCCTTGTCCGGTACGTTGGCGGAGTCACCTAGTGCAG”, for which the binding signal was 9400 fluorescence intensity (a.u.).
For “ACCGACTCAAAAACCTAACGGCACTTTTTTTATTTTCAACCGGAGTCACCTAGTGCAG”, the binding signal was 10600 fluorescence intensity (a.u.).
As for “ATTTTACCAGTCTTGGAGATTTTAATCTTGTATAGTTTTCCGGAGTCACCTAGTGCAG”, the binding signal is 9110 fluorescence intensity (a.u.).
For “TGGTTTTATAGGCGTGGGGTGTGGAGCTTCGAGGGGAAGGCGGAGTCACCTAGTGCAG”, the binding signal was 13900 fluorescence intensity (a.u.).
As for “GAATCCACCGCATTTTTCCGCCGCCCCACGCGGCGCCACCCGGAGTCACCTAGTGCAG”, the binding signal is 19700 fluorescence intensity (a.u.).
The same measure for “GGTTGTAATCTATAGGGGTCCTTGTATAGAAATATCGTTTCGGAGTCACCTAGTGCAG”: 8880 fluorescence intensity (a.u.); for “TATGAAGTTGATTTTGTGGATTTTTTCATCGTGATTTATTCGGAGTCACCTAGTGCAG”: 8890 fluorescence intensity (a.u.).
Next, “GGCTGTTGTTTTTCCTTGTTATTCTTTCAGTAAGATATTTCGGAGTCACCTAGTGCAG”: 12800 fluorescence intensity (a.u.); “CGACTTGTTGCCTCAAACAATTCCTGGTTATAAAACACCACGGAGTCACCTAGTGCAG”: 35500 fluorescence intensity (a.u.).
As for “CGATCCCACCGACTCCCGGCCACCTCTGCTTCCCCGGCGACGGAGTCACCTAGTGCAG”, the binding signal is 9140 fluorescence intensity (a.u.).
In the case of “TCGTTCGTTGGTTTGTTTTTTTTTTCTTTTCTCGCGTACACGGAGTCACCTAGTGCAG”, the binding signal was 11600 fluorescence intensity (a.u.).
In the case of “TATGACGTCGTTGACTTTTTAACCAACGTTTGACCATCGTCGGAGTCACCTAGTGCAG”, the binding signal was 32900 fluorescence intensity (a.u.).
With “GGGAGGGAGGGTGGCTGTAGTGTGCTAATCACAAATAATTCGGAGTCACCTAGTGCAG”, the binding signal was 20500 fluorescence intensity (a.u.).
Next, “TGAGTGGTGGGAGGAGTTAGCAAGTGGTTTGACCGTGGTTCGGAGTCACCTAGTGCAG”: 11800 fluorescence intensity (a.u.); “GGCTGCCCGCTCCTACATCCACATGCATGCTTCACACTGCCGGAGTCACCTAGTGCAG”: 8330 fluorescence intensity (a.u.); “GTCCTGCTACGCATACTCTCCCCTCTGACTCTTTGCGCCACGGAGTCACCTAGTGCAG”: 8250 fluorescence intensity (a.u.).
Turning to “AAAACATGGTACAAATGCATACGCTCACACATGCACACTCCGGAGTCACCTAGTGCAG”, the binding signal is 8300 fluorescence intensity (a.u.).
As to “GACGCCGTTAACTTTTTCTCACATGTTTAACCATTCGTCTCGGAGTCACCTAGTGCAG”, the binding signal was 12700 fluorescence intensity (a.u.).
For the sequence “TAGCTATTGCTCGCTGGCCTACCATTAATTAGTATACTGTCGGAGTCACCTAGTGCAG”, the binding signal is 8800 fluorescence intensity (a.u.).
“GGAGCACCTGTCGTGCGCTGCCGCCATGTACGCGGCGCCGCGGAGTCACCTAGTGCAG”: the binding signal was 8360 fluorescence intensity (a.u.).
The same measure for “CCCCATTTTCTTTGTTTCTACTTCTCTTTCCCTTTCTTGTCGGAGTCACCTAGTGCAG”: 10700 fluorescence intensity (a.u.); for “GGATTTTCTTCCGATCTCGCTTCCACCTCGCCGCCTCGCCCGGAGTCACCTAGTGCAG”: 9120 fluorescence intensity (a.u.); for “AAATGTTTGACACCGTTGATTTTTTAGCGCATGTTTGACCCGGAGTCACCTAGTGCAG”: 8840 fluorescence intensity (a.u.).
Take “CAAACCTGTGTACTTTCTACGTGTTTTTTCTATGTTTCCGCGGAGTCACCTAGTGCAG”: the binding signal was 12100 fluorescence intensity (a.u.).
The same measure for “GATTTGGGGATTTGGGGTTTGATTTAGGATGTGCATGCCACGGAGTCACCTAGTGCAG”: 21400 fluorescence intensity (a.u.).
Regarding “TGGTTTGGTTACTGGTTTAGTGCTTGAATTAATGTGGCACCGGAGTCACCTAGTGCAG”, the binding signal was 18400 fluorescence intensity (a.u.).
For “CTGGCTCGCTCTCTCTCTCTCTCTCGTGGTGTGGTGTGGACGGAGTCACCTAGTGCAG”, the binding signal was 9310 fluorescence intensity (a.u.).
Next, “ATCCATGGGCCTCGTTGGTTATAGCCTGTGTGCATCAACACGGAGTCACCTAGTGCAG”: 8230 fluorescence intensity (a.u.); “GCAAGTACTTGGTGGTATATGTTGTTTGGAATAAAAAGGTCGGAGTCACCTAGTGCAG”: 8320 fluorescence intensity (a.u.).
Next, “ATAGTTGTTTTGCCTACCCCACCCATGCCGAAGATGGACACGGAGTCACCTAGTGCAG”: 8790 fluorescence intensity (a.u.); “GAAATATTTGACACCGTTGACTTTTTAGCATATGTTTGACCGGAGTCACCTAGTGCAG”: 30700 fluorescence intensity (a.u.); “CTCTTGCTCTGCTCTGTTTTTGGCCCATCCTCACCCACAACGGAGTCACCTAGTGCAG”: 10600 fluorescence intensity (a.u.).
Take “CGGCGGGCGGGAGGGCGGCGTTGATTTCGTTGGGGTTTGCCGGAGTCACCTAGTGCAG”: the binding signal was 19100 fluorescence intensity (a.u.).
Regarding “TTCGTTTCTGGCTTTTTCGTCGTGTTCCGATTTCAATCTCCGGAGTCACCTAGTGCAG”, the binding signal is 12700 fluorescence intensity (a.u.).
